Values without a mark were called inactive.
Compound: C#CCNC(=O)CCSSCCC(=O)NCCc1ccc(C=O)c(C=O)c1
Experiment: lysine labeling ratio R10:1 (500 µM / 50 µM probe), SILAC-ABPP in living cells; higher = lower intrinsic lysine reactivity toward the probe, active = 2 or less
Conditions: HeLa; probe concentrations 500 vs 50 µM
Method in brief: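 Each lysine carries an R value: the filtered median of MS1 peptide ratios of high probe to low probe, with the median then taken over forward and reverse replicates. These came from living SILAC light and heavy HeLa cells in PBS at room temperature labelled with an alkyne-tagged, disulfide-linked lysine probe at 500 µM or 50 µM, in forward and reverse swaps. The lysates were mixed, clicked to biotin-azide, trypsin-digested, captured on neutravidin, released by DTT, alkylated and run by LC-MS/MS on a TIMS-TOF Pro. The highest value allowed is 20.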

UniProt P07237, sequence (P07237 whole entry, looked up): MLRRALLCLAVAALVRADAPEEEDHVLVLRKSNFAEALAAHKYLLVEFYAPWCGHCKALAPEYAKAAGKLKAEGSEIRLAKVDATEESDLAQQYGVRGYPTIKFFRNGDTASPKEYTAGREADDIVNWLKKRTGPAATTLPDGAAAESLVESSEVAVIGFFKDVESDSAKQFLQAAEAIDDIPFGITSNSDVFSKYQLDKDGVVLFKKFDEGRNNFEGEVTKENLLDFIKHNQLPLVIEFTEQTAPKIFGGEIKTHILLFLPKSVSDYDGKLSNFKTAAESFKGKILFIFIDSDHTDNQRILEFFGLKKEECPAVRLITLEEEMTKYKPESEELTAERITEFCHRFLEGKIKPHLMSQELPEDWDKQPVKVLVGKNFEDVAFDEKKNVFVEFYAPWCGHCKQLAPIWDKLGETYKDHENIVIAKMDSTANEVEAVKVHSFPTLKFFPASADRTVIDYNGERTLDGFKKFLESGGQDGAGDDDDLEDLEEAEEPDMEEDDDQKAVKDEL
UniProt O15020, sequence (O15020 whole entry): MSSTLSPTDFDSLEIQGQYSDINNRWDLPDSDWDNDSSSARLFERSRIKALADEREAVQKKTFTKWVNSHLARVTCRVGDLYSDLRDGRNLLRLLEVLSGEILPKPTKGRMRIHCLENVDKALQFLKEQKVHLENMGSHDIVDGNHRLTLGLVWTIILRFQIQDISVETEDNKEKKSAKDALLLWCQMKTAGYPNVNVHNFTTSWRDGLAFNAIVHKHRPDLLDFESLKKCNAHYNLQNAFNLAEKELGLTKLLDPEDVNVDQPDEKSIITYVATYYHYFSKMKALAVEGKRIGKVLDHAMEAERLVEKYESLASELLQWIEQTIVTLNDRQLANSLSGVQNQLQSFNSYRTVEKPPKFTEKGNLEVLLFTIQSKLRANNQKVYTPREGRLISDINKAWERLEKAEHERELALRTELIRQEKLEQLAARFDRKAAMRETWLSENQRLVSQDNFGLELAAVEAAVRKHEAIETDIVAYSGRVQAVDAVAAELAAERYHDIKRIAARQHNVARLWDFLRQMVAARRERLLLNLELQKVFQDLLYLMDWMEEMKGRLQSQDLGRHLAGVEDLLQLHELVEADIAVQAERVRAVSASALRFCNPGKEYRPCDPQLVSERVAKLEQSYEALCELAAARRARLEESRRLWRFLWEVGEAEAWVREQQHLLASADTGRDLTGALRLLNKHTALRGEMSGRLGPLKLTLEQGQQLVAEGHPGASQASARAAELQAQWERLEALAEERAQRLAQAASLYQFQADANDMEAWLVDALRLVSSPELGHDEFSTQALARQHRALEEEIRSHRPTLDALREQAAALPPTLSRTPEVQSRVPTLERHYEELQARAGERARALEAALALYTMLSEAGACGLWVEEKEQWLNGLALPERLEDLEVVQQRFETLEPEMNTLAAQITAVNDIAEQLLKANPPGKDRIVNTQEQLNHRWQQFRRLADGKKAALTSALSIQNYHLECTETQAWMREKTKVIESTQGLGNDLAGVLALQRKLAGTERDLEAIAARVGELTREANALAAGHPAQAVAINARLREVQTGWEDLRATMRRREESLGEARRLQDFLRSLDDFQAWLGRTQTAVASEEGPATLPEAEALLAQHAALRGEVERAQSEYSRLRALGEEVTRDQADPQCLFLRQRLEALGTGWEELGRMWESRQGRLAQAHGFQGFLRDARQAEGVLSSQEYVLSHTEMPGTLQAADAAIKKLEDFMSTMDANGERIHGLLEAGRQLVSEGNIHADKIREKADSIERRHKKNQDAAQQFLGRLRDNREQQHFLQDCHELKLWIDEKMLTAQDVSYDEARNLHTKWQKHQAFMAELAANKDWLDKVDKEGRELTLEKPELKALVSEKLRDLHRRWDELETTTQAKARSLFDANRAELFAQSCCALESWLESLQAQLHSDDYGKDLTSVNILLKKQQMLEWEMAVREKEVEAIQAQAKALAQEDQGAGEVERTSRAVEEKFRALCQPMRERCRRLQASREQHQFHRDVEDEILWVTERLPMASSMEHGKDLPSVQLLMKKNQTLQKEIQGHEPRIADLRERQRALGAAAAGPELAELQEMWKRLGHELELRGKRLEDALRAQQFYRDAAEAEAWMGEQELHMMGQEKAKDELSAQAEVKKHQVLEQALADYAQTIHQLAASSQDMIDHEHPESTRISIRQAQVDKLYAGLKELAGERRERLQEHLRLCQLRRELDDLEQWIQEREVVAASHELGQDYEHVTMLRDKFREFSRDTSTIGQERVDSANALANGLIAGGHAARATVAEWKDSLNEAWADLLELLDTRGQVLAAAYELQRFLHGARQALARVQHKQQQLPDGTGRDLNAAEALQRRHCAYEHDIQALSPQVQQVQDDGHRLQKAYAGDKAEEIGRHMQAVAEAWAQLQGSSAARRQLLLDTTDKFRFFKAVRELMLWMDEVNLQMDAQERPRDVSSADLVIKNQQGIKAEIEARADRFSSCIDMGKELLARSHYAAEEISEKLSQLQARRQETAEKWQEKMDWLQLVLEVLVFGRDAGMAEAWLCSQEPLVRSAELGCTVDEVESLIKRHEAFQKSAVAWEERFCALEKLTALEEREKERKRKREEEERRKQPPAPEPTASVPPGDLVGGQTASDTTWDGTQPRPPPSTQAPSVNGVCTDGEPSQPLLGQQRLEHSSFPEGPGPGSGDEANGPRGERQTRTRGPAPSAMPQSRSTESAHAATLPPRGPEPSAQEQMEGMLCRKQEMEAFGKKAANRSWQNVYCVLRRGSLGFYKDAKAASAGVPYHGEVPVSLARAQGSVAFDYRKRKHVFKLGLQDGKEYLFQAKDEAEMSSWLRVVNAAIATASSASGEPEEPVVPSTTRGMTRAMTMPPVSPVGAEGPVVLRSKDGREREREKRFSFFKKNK
UniProt O14964, sequence (O14964 whole entry): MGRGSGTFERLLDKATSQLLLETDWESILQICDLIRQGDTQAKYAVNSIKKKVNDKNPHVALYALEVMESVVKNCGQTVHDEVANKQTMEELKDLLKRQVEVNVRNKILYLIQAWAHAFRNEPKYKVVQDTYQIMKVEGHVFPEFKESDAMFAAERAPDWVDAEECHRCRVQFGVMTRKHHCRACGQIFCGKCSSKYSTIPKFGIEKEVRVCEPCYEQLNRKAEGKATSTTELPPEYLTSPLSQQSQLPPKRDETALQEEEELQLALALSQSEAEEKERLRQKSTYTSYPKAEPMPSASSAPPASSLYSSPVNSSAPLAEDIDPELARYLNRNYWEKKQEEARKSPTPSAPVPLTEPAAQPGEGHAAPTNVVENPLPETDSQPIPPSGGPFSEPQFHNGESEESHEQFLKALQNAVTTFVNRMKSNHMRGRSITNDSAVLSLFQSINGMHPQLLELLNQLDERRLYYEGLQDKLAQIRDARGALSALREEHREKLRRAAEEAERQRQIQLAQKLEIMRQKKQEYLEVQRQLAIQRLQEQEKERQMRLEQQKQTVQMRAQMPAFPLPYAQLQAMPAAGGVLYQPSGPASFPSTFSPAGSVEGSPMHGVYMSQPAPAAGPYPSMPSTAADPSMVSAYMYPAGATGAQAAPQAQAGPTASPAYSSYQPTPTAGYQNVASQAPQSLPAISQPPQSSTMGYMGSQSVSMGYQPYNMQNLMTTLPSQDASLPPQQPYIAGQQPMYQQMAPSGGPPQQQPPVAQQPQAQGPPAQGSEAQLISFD
UniProt P54826, sequence (P54826 whole entry): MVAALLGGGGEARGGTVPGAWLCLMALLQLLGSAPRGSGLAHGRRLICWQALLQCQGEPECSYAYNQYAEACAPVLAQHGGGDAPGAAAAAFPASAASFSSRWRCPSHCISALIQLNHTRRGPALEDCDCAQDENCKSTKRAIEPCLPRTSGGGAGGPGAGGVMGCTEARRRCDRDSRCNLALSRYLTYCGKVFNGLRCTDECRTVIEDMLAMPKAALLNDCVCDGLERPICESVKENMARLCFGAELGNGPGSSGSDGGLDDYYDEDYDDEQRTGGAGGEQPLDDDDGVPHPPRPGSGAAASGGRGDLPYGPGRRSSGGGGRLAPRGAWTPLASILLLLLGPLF
UniProt P49368, sequence (P49368 whole entry): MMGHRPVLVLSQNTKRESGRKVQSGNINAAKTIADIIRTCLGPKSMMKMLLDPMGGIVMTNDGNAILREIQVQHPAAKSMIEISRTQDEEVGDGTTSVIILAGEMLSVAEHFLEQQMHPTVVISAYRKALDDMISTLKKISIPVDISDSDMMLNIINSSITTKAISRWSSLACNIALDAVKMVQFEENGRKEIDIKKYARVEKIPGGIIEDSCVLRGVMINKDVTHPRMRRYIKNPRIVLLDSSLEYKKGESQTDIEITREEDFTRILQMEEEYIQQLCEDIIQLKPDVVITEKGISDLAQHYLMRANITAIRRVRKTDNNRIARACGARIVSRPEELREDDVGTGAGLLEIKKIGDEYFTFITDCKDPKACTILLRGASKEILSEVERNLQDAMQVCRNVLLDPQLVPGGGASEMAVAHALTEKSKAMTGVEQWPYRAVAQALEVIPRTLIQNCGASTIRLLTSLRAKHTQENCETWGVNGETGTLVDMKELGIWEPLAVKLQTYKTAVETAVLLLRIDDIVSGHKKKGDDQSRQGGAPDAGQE
UniProt P34741, sequence (P34741 whole entry): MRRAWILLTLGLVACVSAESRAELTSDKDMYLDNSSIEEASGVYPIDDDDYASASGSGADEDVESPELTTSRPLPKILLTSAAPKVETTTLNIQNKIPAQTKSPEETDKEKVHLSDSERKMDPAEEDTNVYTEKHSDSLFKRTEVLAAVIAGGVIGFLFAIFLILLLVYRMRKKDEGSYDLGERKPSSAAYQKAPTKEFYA

| Target | lysine labeling ratio R10:1 |
| --- | --- |
| RPL5 (lysine site: K27) (UniProt P46777) | 1.97 (active) |
| LAMC1 (lysine site: K1191) (UniProt P11047) | 2.51 |
| CCT2 (lysine site: K135) (UniProt P78371) | 2.8 |
| SLC3A2 (lysine site: K300) (UniProt P08195) | 6.33 |
| HGS (lysine site: K551) (UniProt O14964) | 0.818 (active) |
| CELSR2 (lysine site: K1846) (UniProt Q9HCU4) | 3.09 |
| IGF1R (lysine site: K47) (UniProt P08069) | 3.62 |
| SDC2 (lysine site: K111) (UniProt P34741) | 1.38 (active) |
| NLRX1 (lysine site: K301) (UniProt Q86UT6) | 2.38 |
| SPTBN2 (lysine site: K1874) (UniProt O15020) | 5.9 |
| SEMA3C (lysine site: K416) (UniProt Q99985) | 2.36 |
| P4HB (lysine site: K114) (UniProt P07237) | 6.39 |
| PDCD6IP (lysine site: K285) (UniProt Q8WUM4) | 15.7 |
| CCT6A (lysine site: K530) (UniProt P40227) | 4.16 |
| GAS1 (lysine site: K137) (UniProt P54826) | 3.54 |
| CCT3 (lysine site: K427) (UniProt P49368) | 0.772 (active) |
| IGF2R (lysine site: K1579) (UniProt P11717) | 0.605 (active) |
| UniProt P22413 (lysine site: K503) | 1.89 (active) |
| LAMB1 (lysine site: K215) (UniProt P07942) | 2.29 |

Source: the supplement of paper PMC11001985
